Screening data from PubChem.
AMA1-RON2 inh = disrupts binding of P. falciparum AMA1 to RON2; AlphaScreen AMA1-biotinylated RON2 peptide binding; Potency, µM (doses to about 58.2 µM), without a hit: at the top dose activity change, negative = inhibition, hits mostly inhibitors; 360,000 tested, 0.2% active;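 also: potency is read from the fitted curve at half-maximal effect; 0% = vehicle wells and -100% = peptide control; nearly all actives have a fitted effect of over 45% in size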
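AMA1 (3D7) with his tag at 25 nM final met compounds first, then biotinylated RON2 peptide at 25 nM; detection used donor plus acceptor beads, 10 µg/mL apiece, read by AlphaScreen after 30 min at room temperature.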
Shiga toxin inh = inhibitors of Shiga toxin in Vero cells; Vero cells, Shiga toxin protein synthesis inhibition reporter; inhibition, % at 38.7 µM; 290,000 tested, 9.2% active; AID 2315; in the data active = inhibition mostly above about 28%, no sharp cut-off; inactive = mostly below about 43%; also: 0% is about no effect
AmpC no deterg = AmpC beta-lactamase inhibition without detergent; P00811; AmpC nitrocefin hydrolysis, absorbance 480 nm, 0.0001% Triton; Potency, µM (top dose mostly 57.1 µM), inactives show at the top dose activity change, negative = inhibition, most hits filed as inhibitors; 330,000 tested, 0.52% active;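 also: potency is read from the fitted curve at half-maximal effect; plate controls were no compound for no effect and no enzyme for full effect; nearly all actives have a fitted effect of over 20% in size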
Target sequence (P00811 whole entry, looked up): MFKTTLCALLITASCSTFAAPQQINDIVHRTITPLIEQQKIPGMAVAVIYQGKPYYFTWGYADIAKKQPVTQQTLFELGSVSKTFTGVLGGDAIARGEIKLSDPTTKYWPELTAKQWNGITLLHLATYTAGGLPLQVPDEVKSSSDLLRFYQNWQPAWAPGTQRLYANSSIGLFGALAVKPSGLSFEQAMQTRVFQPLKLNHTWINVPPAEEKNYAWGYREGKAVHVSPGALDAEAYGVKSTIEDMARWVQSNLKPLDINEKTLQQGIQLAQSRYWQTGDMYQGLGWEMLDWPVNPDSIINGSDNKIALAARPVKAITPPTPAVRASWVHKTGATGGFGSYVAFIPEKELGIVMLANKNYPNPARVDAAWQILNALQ
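20 mM phosphate pH 7.0 + 0.01% (detergent screen) or 0.0001% Triton X-100; 5.3 nM AmpC reagent; cpd preinc 15 min RT; nitrocefin (800 uM stock) to start; A480 q20 s × 4 min; Activity was normalised to no-enzyme and no-compound control wells.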
Cycloheximide cs = counter-screen hit for Shiga toxin inhibitors, cycloheximide. cell reporter, cycloheximide protein synthesis inhibition counterscreen. AID 2314. 300,000 tested, 12% active. max response, %; in the data active = max response mostly above about 13%, no sharp cut-off; inactive = mostly below about 14%; also: read at 38.3 µM for the half of the compounds with a filed dose; 0% is about no effect
AmpC inh detg = inhibitors of E. coli AmpC beta-lactamase with detergent; P00811; AmpC hydrolysis of nitrocefin, absorbance 480 nm, 0.01% Triton; Potency, µM (doses to about 114 µM), for the others: top-dose activity change, negative = inhibition, hits mostly inhibitors; 370,000 tested, 0.041% active; AID 485294;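 also: potency is read from the fitted curve at half-maximal effect; 0% = no-compound wells and -100% = no-enzyme wells; nearly all actives have a fitted effect of over 25% in size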
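AmpC (5.3 nM in the dispensed reagent) in 20 mM phosphate pH 7.0 with 0.01% (detergent screen) or 0.0001% Triton X-100 was preincubated with compounds for 15 min at room temperature. Nitrocefin was then added from an 800 uM solution, and hydrolysis was followed at 480 nm.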
SARS PLpro yeast = blocks SARS-CoV papain-like protease in a yeast assay | S. cerevisiae expressing SARS-CoV PLpro, growth rescue | Potency, µM (top dose mostly 32.9 µM), for inactives: at the top dose activity, positive = growth rescue, hits mostly activators | 330,000 tested, 0.19% active | AID 485353; calls by dose curve; also: potency is read from the fitted curve at half-maximal effect; 0% is about no effect; nearly all actives have a fitted effect of over 55% in size
Active calls of the source: *; [ ] = remark or other dose. This is one part of a sample in which hits are shown more often than they occur. Unless noted, calls follow the shape of the dose curve; as a rule, active = well fitted curve in the direction sought with a large enough effect; inconclusive = small, poorly fitted or top-dose-only effect, or another doubt; inactive = no such curve, though single readings can be large; an effect the other way counts as inactive or inconclusive.

How did CC1(C)CC(=O)c2c(nc(SCC(=O)Nc3nsc(-c4ccccc4)n3)c(C#N)c2-c2ccccc2)C1 do in these assays?
AMA1-RON2 inh: 112%; Shiga toxin inh: 15; AmpC no deterg: -12%; Cycloheximide cs: 2; AmpC inh detg: 2%; SARS PLpro yeast: 3%

How did O=C(COC(=O)Cc1cccs1)Nc1ccc(F)c(F)c1F do in these assays?
AMA1-RON2 inh: -12%; Shiga toxin inh: -15; AmpC no deterg: -10%; Cycloheximide cs: -5; AmpC inh detg: -8%; SARS PLpro yeast: -1%

Results for CC1(C)C2CC=C(/C=N/n3cnnc3)C1C2 (stereo not given) ?
AMA1-RON2 inh: 4%; Shiga toxin inh: -11; AmpC no deterg: -12%; Cycloheximide cs: -3; AmpC inh detg: 2%; SARS PLpro yeast: -6%

Results for Cc1cc(/C(N)=N/OC(=O)Nc2ccc(Cl)cc2)no1 ?
AMA1-RON2 inh: -12%; Shiga toxin inh: 55*; AmpC no deterg: -6%; Cycloheximide cs: 27*; AmpC inh detg: -4%; SARS PLpro yeast: 2%

Results for Cc1ccc2c(Cl)cc(Cl)c(OCC(=O)Nc3cccc(S(N)(=O)=O)c3)c2n1 ?
AMA1-RON2 inh: -5%[2.32 µM]; Shiga toxin inh: -7; AmpC no deterg: -35%; Cycloheximide cs: -4; AmpC inh detg: -1%; SARS PLpro yeast: -3%

Results for Oc1ccccc1N=Nc1ccccc1O ?
AMA1-RON2 inh: -59%; Shiga toxin inh: 194*; AmpC no deterg: -20%; Cycloheximide cs: 94*; AmpC inh detg: -2%; SARS PLpro yeast: -24%

How did CCOC(=O)N1CCN(c2c(N3CCN(c4ccc(F)cc4)CC3)c(=O)c2=O)CC1 do in these assays?
AMA1-RON2 inh: 3%; Shiga toxin inh: -7; AmpC no deterg: 44%; Cycloheximide cs: 3; AmpC inh detg: 2%; SARS PLpro yeast: 1%

Results for CC(=O)Nc1cnc(-c2ccccc2O)cn1 ?
AMA1-RON2 inh: 12%

How did COc1cccc(CC(=O)Nc2cc(S(=O)(=O)N3CCOCC3)ccc2N2CCOCC2)c1 do in these assays?
AMA1-RON2 inh: 11%; Shiga toxin inh: -5; AmpC no deterg: 44%; Cycloheximide cs: -2; AmpC inh detg: -3%; SARS PLpro yeast: 1%

Results for CCc1c(C)nc(SCC(=O)Nc2nc(-c3ccc(OC)cc3)cs2)[nH]c1=O ?
AMA1-RON2 inh: 7%; Shiga toxin inh: -5; AmpC no deterg: 14µM*; Cycloheximide cs: 2; AmpC inh detg: 6%; SARS PLpro yeast: 0%

Results for CC1CCCCN1C(=O)CSc1nc2ccccc2[nH]1 (stereo not given) ?
AMA1-RON2 inh: 12%; Shiga toxin inh: 81*; AmpC no deterg: 1%; Cycloheximide cs: 33*; AmpC inh detg: 12%; SARS PLpro yeast: -1%

How did Cc1ccc(Cn2c(CCNc3nc(-c4ccc(Cl)c([N+](=O)[O-])c4)cs3)nc3cc(Cl)c(Cl)cc32)cc1 do in these assays?
AMA1-RON2 inh: 98%

What do the screens show for `CCOc1ccc2nc(NC(=O)CSc3nc(SC)ns3)sc2c1`?
AMA1-RON2 inh: 6%; Shiga toxin inh: 70*; AmpC no deterg: inconclusive; Cycloheximide cs: 55*; AmpC inh detg: -13%; SARS PLpro yeast: -1%

What do the screens show for `Cc1ccc(NC(=O)Cc2nc(CCl)cs2)cc1`?
AMA1-RON2 inh: inconclusive; Shiga toxin inh: 9; AmpC no deterg: -40%; Cycloheximide cs: -3; AmpC inh detg: -5%; SARS PLpro yeast: -9%

Results for O=C1C(Cl)=C(NCCCN2CCOCC2)C(=O)c2ccccc21 ?
AMA1-RON2 inh: -6%

What do the screens show for `CCOc1ccc2nc(NC(=O)CSc3nc(-c4ccccc4)c(C#N)c(=O)[nH]3)sc2c1`?
AMA1-RON2 inh: -6%; Shiga toxin inh: 39*; AmpC no deterg: -46%; Cycloheximide cs: 41*; AmpC inh detg: 0%; SARS PLpro yeast: 0%

Results for CC(=O)c1sc2nsc(SCCN3CCOCC3)c2c1N ?
AMA1-RON2 inh: 9%; Shiga toxin inh: 28*; AmpC no deterg: 18%; Cycloheximide cs: 22; AmpC inh detg: 7%; SARS PLpro yeast: 1%

Results for CC(C)=NNc1nc(-c2ccc(N3C(=O)CCC3=O)cc2)cs1 ?
AMA1-RON2 inh: 39%; Shiga toxin inh: 14; AmpC no deterg: 22%; Cycloheximide cs: 20*; AmpC inh detg: 3%; SARS PLpro yeast: -2%

What do the screens show for `O=C(NCc1ccco1)c1ccc(CS(=O)c2ccccc2Cl)o1` (stereo not given)?
AMA1-RON2 inh: -4%

Results for O=C(Nc1ccc(F)cc1F)c1cc2nc3c(c(C(F)(F)F)n2n1)CCCC3 ?
AMA1-RON2 inh: 0%; Shiga toxin inh: 24; AmpC no deterg: -42%; Cycloheximide cs: 26*; AmpC inh detg: inconclusive; SARS PLpro yeast: 19%

What do the screens show for `O=[N+]([O-])c1ccc(/C=C2\CCC(C3=CCCC3)=C2N2CCOCC2)cc1`?
AMA1-RON2 inh: -10%; Shiga toxin inh: 35; AmpC no deterg: -48%; Cycloheximide cs: 24*; AmpC inh detg: -4%; SARS PLpro yeast: -64%

What do the screens show for `COc1cc(CN2C[C@@H](CO)O[C@@H](n3cnc4c(NCc5ccncc5)ncnc43)C2)cc(OC)c1OC`?
AMA1-RON2 inh: 58%

How did Cc1cc(C)nc(SCc2csc(-c3ccccc3)n2)n1 do in these assays?
AMA1-RON2 inh: 4%; Shiga toxin inh: 85*; AmpC no deterg: 49%; Cycloheximide cs: 61*; AmpC inh detg: 3%; SARS PLpro yeast: -31%

How did CCOc1ccc(C2=Nn3c(nnc3-c3ccco3)SC2)cc1 do in these assays?
AMA1-RON2 inh: 1%; Shiga toxin inh: -24; AmpC no deterg: 30%; Cycloheximide cs: -2; AmpC inh detg: 0%; SARS PLpro yeast: -6%

How did O=C(CSc1nnc(-c2ccc(O)cc2)o1)Nc1ccccc1 do in these assays?
AMA1-RON2 inh: 2%; Shiga toxin inh: 61*; AmpC no deterg: -23%; Cycloheximide cs: 28*; AmpC inh detg: -2%; SARS PLpro yeast: 4%

Results for O=C(Nc1cccc(-c2nc3ccccc3[nH]2)c1)c1ccco1 ?
AMA1-RON2 inh: 18%; Shiga toxin inh: 42*; AmpC no deterg: -57%; Cycloheximide cs: 17; AmpC inh detg: -13%; SARS PLpro yeast: -5%

Results for Cc1noc(-c2ccc(-c3noc(-c4ccc(C(F)(F)F)cc4)n3)cc2)n1 ?
AmpC inh detg: -8%

What do the screens show for `O=C(CCc1ccc(CCC(=O)c2cccs2)s1)c1cccs1`?
AMA1-RON2 inh: 30%; Shiga toxin inh: 53*; AmpC no deterg: -32%; Cycloheximide cs: 22*; AmpC inh detg: -10%; SARS PLpro yeast: 2%
